HepG2 viability – qHTS for Inhibitors of TGF-b: Cytotox Counterscreen | HepG2 CAGA-GFP viability, ATP luminescence, 18 h | 0.76% of 410,000 active | Potency, µM (doses to about 46.1 µM), for inactives: at the top dose activity change, negative = cytotoxicity, most hits filed as cytotoxic | AID 588856, 2011; further: potency means the concentration at half of the fitted maximal effect
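CellTiter-Glo luminescence gave cytotoxicity after 18 hours at 37 degrees C. The cells were HepG2 CAGA-GFP in 1% FBS DMEM, stimulated with 500 pg/mL TGF-beta after compound addition. %Activity was normalised to no-cell wells (complete cell-killing) and DMSO (no toxicity), and curves were fitted and classified.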
ATXN viability – Viability Counterscreen for Primary qHTS for Inhibitors of ATXN expression; S2 cells (HEK-293 line with an ATXN2-luciferase reporter) viability, CellTiter-Fluor protease fluorescence, 24 h; Potency, µM (highest dose often 56.7 µM), hits mostly cytotoxic; 0.49% of 400,000 active; further: potency means the concentration at half of the fitted maximal effect; nearly all actives have a fitted effect of over 40% in size
ATXN2 expr inh – Primary qHTS for Inhibitors of ATXN expression. Potency, µM (titrated, usually from 57 µM), for inactives: at the highest dose activity change, negative = inhibition, usual class: inhibitors. 0.72% of 360,000 active. HEK-293 ATXN2-luciferase reporter, luminescence, 24 h; further: potency means the concentration at half of the fitted maximal effect; on the % scale 0 is the no-effect control and ±100 the full control effect; nearly all actives have a fitted effect of over 55% in size
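ATXN2-luciferase reporter cells (luciferase flanked by upstream and downstream ATXN2 gene portions) were treated 24 h at 37 °C with compounds at up to 57 uM. SteadyGlo luminescence gave expression; GF-AFC fluorescence gave viability.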
IL1B secr inh – qHTS for Inhibitors of Inflammasome Signaling: IL-1-beta AlphaLISA Primary Screen. THP-1 LPS/ATP IL-1B secretion, AlphaLISA, 16 h; hits give low values. activity change, % at 57.5 µM. 4.7% of 360,000 active. AID 743279, 2014; in the data active means activity change below about -50%; inconclusive means mostly about -30% to -49%; further: on the % scale 0 is the no-effect control and ±100 the full control effect
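THP-1 cells pretreated 1 hr with compounds (up to 57.5 uM final), then stimulated with LPS (250 ng/mL final) plus ATP (1.25 mM final); secreted IL-1B measured by AlphaLISA after 16 hr, decreased signal indicating inhibition.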
TGFb inhibitor – qHTS for Inhibitors of TGF-b; Potency, µM (highest dose often 46.1 µM), without a hit: at the top dose activity, negative = inhibition, hits mostly inhibitors; HepG2 CAGA-GFP TGF-b/SMAD3 reporter, GFP fluorescence, 18 h; TGF-beta stimulated, 500 pg/mL final; 1.2% of 410,000 active; AID 588855, 2011; further: potency means the concentration at half of the fitted maximal effect; on the % scale 0 is the no-effect control and ±100 the full control effect; nearly all actives have a fitted effect of over 65% in size
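Cell-based qHTS in HEPG2 carrying a CAGA-GFP Smad reporter; compounds added before 500 pg/mL final TGF-beta, 18 h incubation at 37 degrees C, GFP fluorescence quantified per cell by imaging cytometry.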
Numbers without * were called inactive; i = inactive; ? = inconclusive; / = no result shown; ! = a repeat was not active; [ ] = dose if it differs, or a comment. A selection: hits, their analogues and other compounds. The true share with any hit is near 5.7%. Unless noted, the call rests on the fitted dose curve; in most records, active means well fitted curve in the direction sought with a large enough effect; inconclusive means small, poorly fitted or top-dose-only effect, or another doubt; inactive means no such curve, though single readings can be large; an effect the other way counts as inactive or inconclusive.

SMILES	HepG2 viability	ATXN viability	ATXN2 expr inh	IL1B secr inh	TGFb inhibitor
O=C(Nc1ccccc1-c1cn2c(CN3CCNCC3)csc2n1)c1cnc2ccccc2n1	-105.3%	/	?	/	?
COc1ccccc1CNc1nc(NCCOc2ccccc2)c2sccc2n1	-96.1%	?	?	-92.5*	?
COc1ccc(CC(=O)N(Cc2ccccc2)c2cccc(C)c2)cc1OC	-5.3%	i	-7.7%	?	5.3%
O=C1C(Cl)=C(NS(=O)(=O)c2ccc([N+](=O)[O-])cc2)C(=O)c2ccccc21	-190.9%	39.8µM*	17.8µM*	-102.4*	?
O=C(COC(=O)[C@@H]1CC(O)CN1S(=O)(=O)c1ccccc1[N+](=O)[O-])c1ccccc1 (some centres undefined)	-7.7%	i	16.1%	11.5	-22.7%
CCC(Sc1nc2c(sc3ccccc32)c(=O)n1CCc1ccc(OC)c(OC)c1)C(=O)N(CC)CC (centres undefined)	-28.7%	i	-10.3%	/	?
Cc1ccc(S(=O)(=O)N(CC(O)Cn2c3ccccc3c3ccccc32)c2cccc(C(=O)NCCO)c2)cc1 (centres undefined)	15.8µM*	/	?	/	12.6µM*
Cc1cc(C)n2nc(-c3cccnc3)nc2n1	1.5%	i	6.2%	-8.4	?
COc1ccc2cc(C(=O)C3CCCN(Cc4cnc(C)s4)C3)ccc2c1 (centres undefined)	-13.7%	i	?	-65.5*	-25.3%
NC(=O)CC[C@@H]1NC(=O)[C@H](Cc2ccccc2)NC(=O)[C@H](Cc2ccc(O)cc2)NC(=O)CCSSC[C@@H](C(=O)N2CCC[C@H]2C(=O)N[C@@H](CCCN=C(N)N)C(=O)NCC(N)=O)NC(=O)[C@H](CC(N)=O)NC1=O	/	i	5.6%	/	/
O=[N+]([O-])c1ccc(Oc2ccc(S(=O)(=O)Nc3ccccc3)cc2)cc1	-23.9%	i	-14.3%	-72.2*	3.4%
O=C(Nc1ncc([N+](=O)[O-])s1)c1cccs1	12.6µM*!	?	6.0%	8.9	?
Cc1cc(C)c(NC(=O)Cn2c(=O)nc(-c3ccccc3)c3cc(Cl)ccc32)c(C)c1	-0.2%	/	/	/	-4.2%
NC(=O)SCC(=O)Nc1cccc(Cl)c1	-81.0%	i	5.2%	-61.9*	0.0%
CCOc1cccc(CN2CCCC(C(=O)c3cc(Cl)ccc3OC)C2)c1O (centres undefined)	-34.2%	i	-26.7%	-54.7*	-8.2%
CCC(=O)O[C@H]1[C@H](O[C@@H]2[C@@H](C)[C@H](O[C@H]3C[C@@](C)(OC)[C@@H](O)[C@H](C)O3)[C@@H](C)C(=O)O[C@H](CC)[C@@](C)(O)[C@H](O)[C@@H](C)C(=O)[C@H](C)C[C@@]2(C)O)O[C@H](C)C[C@@H]1N(C)C	/	15.8µM*!	6.4%	/	/
Nc1cccc(N2C(=O)c3cccc4c(N)ccc(c34)C2=O)c1	-28.3%	/	/	-29.3	?
CCOC(=O)[C@]12CCC=C1N(Cc1cccc3ccccc13)C(=O)[C@H](CC(=O)NCCCCc1ccccc1)C2	/	?	-28.7%	-70.5*	/
Cc1ccc(OCCCCN(C)Cc2ccccc2)c(Br)c1	-84.6%	?	-35.1%	-97.6*	?
Cc1ccc(N2CCN(C(=O)C3CCN(c4ncnc5c4nc4n5CCCCC4)CC3)CC2)c(C)c1	-6.8%	/	/	/	-15.8%
O=C(O)C1=CC[C@@H](c2ccc(Cl)cc2)N(S(=O)(=O)c2ccc(Cl)cc2)[C@H]1c1ccc(Br)cc1	-89.4%	i	12.7%	51.1	12.6µM*
Cn1cnnc1SCc1ccc(C(=O)N=Nc2c(O)n(C)c3ccccc23)cc1	-17.8%	i	-3.2%	-54.6*	-23.4%
O=c1[nH]c(=O)n(Cc2ccccc2)c2nc(-c3ccc(Oc4ccc(F)cc4)c([N+](=O)[O-])c3)n(CCO)c12	-54.3%	?	?	-23.1	12.6µM*
Cn1cnc2c(=O)oc3ccc(S(=O)(=O)N4CCN(c5cccc(Cl)c5)CC4)cc3c21	0.6%	i	3.5%	/	2.3%
CN(CCc1cn[nH]c1)Cc1nc(Cc2ccccc2)no1	1.5%	i	-17.5%[11.3 µM]	-53.6*	1.6%
SMILES	HepG2 viability	ATXN viability	ATXN2 expr inh	IL1B secr inh	TGFb inhibitor
CC(C)Cn1c(=O)c2ccccc2n2c(CCC(=O)NCc3ccccc3Cl)nnc12	-24.1%	/	/	/	?
COc1cccc(Cn2cnc3c(sc4nc(C)cc(C)c43)c2=O)c1	1.0%	i	-11.1%	4.9	-4.9%
c1c2c(cc3sc(N4CCOCC4)nc13)OCCO2	-58.4%	i	6.31µM*	-13.3	0.0%
COc1cccc(/C=C/C(=O)c2ccc3c(c2)OCCO3)c1OC	-55.1%	i	49.5%	-99.3*	?
CCOC(=O)c1sc2cccc(F)c2c1S(=O)(=O)N1CCN(c2cccc(Cl)c2)CC1	-10.8%	i	-12.8%	/	-15.4%
COCCNCCCCOc1c(Cl)cc(C)cc1Br	-41.8%	i	-26.9%	-9.1	-10.2%
COc1cc(-c2nn3c(-c4cc(-c5ccccc5)n[nH]4)nnc3s2)cc(OC)c1OC	-7.7%	/	/	/	-1.7%
COc1ccc(NS(=O)(=O)c2ccc3nc(COc4ccc5ccccc5c4)[nH]c3c2)cc1	-22.7%	i	-38.9%	-67.3*	?
Cc1ccc(C)c(N(C)C(=O)CCNC(=O)Cn2cnc3ccccc3c2=O)c1	-1.1%	?	-1.3%	/	-0.8%
Cc1cc(Cl)ccc1Oc1nccc(N(C)C)c1C#N	5.0%	i	4.2%	-70.0*	-2.1%
CCCCn1cc(S(=O)(=O)c2ccccc2)c(=O)c2cc(F)c(N3CCN(CCC)CC3)cc21	14.2%	/	/	/	-1.9%
COc1ccc(-c2onc(C)c2C)cc1S(=O)(=O)NCC1CCN(Cc2cc(C)ccc2C)CC1	15.8µM*	/	/	/	?
CCOC(=O)Nc1ccc2c(c1)C(=NNC(N)=S)c1ccccc1-2	8.91µM*	/	?	-95.9*	?
COc1ccc(N2Cc3ccccc3C2=O)cc1	-68.9%	?	-2.8%	-5.2	-8.2%
CCOc1nc(C#N)nc(N(c2ccccc2)c2ccccc2)n1	1.8%	/	/	/	3.3%
CCOC(=O)CCCCCC(=O)Nc1ccc2c(c1)CC(=O)N([C@H](C)CO)C[C@@H](C)[C@H](CN(C)Cc1ccc3c(c1)OCO3)O2	-3.3%	i	2.6%	7.3	-9.4%
CCNC(=S)NCc1ccc(OC)c(OC)c1	7.4%	i	-4.3%	11.2	8.6%
CCCOc1ccc(C(=O)Nc2cccc(NC(=O)c3ccc(Cl)cc3Cl)c2)cc1	11.2µM*	?	-13.6%	/	?
COc1ccc(OC)c(CNC(=O)c2ccc3c(c2)c(C)c(C)n3Cc2ccc(Cl)cc2)c1	-19.2%	/	/	/	?
CCCn1c(=N)n(CCOc2ccc(OC)cc2)c2ccccc21	-64.0%	i	?	-58.2*	-4.1%
CC(=O)c1ccc(Nc2nc(C(N)Cc3ccc(Cl)cc3)cs2)cc1 (centres undefined)	-79.9%	?	?	-53.9*	?
Cc1ccc(OCC(=O)N2N=C(C(F)(F)F)CC2(O)C(C)(C)C)cc1C (centres undefined)	-106.3%	?	?	12.9	?
C=CC(=O)N1C/C=C\C(c2ccc(OC)cc2)N(Cc2ccc(F)cc2)C(=O)C1 (centres undefined)	13.7%	i	-9.2%	-61.3*	-18.9%
CCn1c2ccc(C)cc2c2nnc(SCCN3CCOCC3)nc21	-3.0%	i	-14.4%	-64.2*	-0.2%
Cc1cccc(N2CCc3c2nc2ccc(Br)cc2c3N)c1	-92.0%	?	-10.2%	-94.1*	?
CCS(=O)(=O)N1CCCc2cc(C(=O)Nc3cc([N+](=O)[O-])ccc3C)ccc21	-12.6%	?	?	/	-9.1%
O=C(NC(c1ccc(F)cc1)c1cnccn1)C1CCN(CCOc2ccc(Cl)cc2Cl)CC1 (centres undefined)	-34.1%	?	?	/	?
COc1ccccc1-c1ccnc(-n2ncc(C(=O)NCc3cccnc3)c2C)n1	/	i	/	/	/
Cc1cc(C)c(O)c(-c2cc(C(=O)NCc3ccccc3)[nH]n2)c1	-34.9%	i	-9.2%	?	?

High-throughput results (PubChem)
